Results on 62 molecules are retold here after ChEMBL document CHEMBL1157539, “Thousands of chemical starting points for antimalarial lead identification” (Nature, 2010).

What all share (type): functional
Experiment [1] relates to Plasmodium falciparum. Description: GSK_TCMDC: Inhibition of Plasmodium falciparum 3D7 in whole red blood cells, using parasite LDH activity as an index of growth. Test compounds present at 2uM.
Experiment [2] relates to Plasmodium falciparum. Description: GSK_TCMDC: Inhibition of Plasmodium falciparum Dd2 in whole red blood cells, using parasite LDH activity as an index of growth. Test compounds present at 2uM.
The subject of the next experiment is HepG2. The experiment in a line: GSK_TCMDC: Percent inhibition of human HepG2 cell line. Test compounds present at 10uM.

Regarding `CS(=O)(=O)c1ccc(CNCc2cccc(-c3cccc(-c4nc5cc(F)ccc5[nH]4)c3)c2)cc1.O=C(O)C(F)(F)F`, the figures for the Inhibition in the experiment on Plasmodium falciparum [1], in the experiment on Plasmodium falciparum [2] and in the experiment on HepG2 were 100%, 84% and 11%, respectively.
Taken in the same sequence, the figures for `Cc1cc(OCc2ccccc2)c(OCc2ccccc2)cc1C(O)CN(C)Cc1ccccc1.Cl` (stereo unspecified) were 96%, 87% and 14%.
Taken in the same sequence, the figures for `CC1(C)N=C(N)N=C(N)N1OCc1ccc2ccccc2c1` were 94%, 97% and 65%.
Take `CC[C@H](C)CNC(=O)c1cncc(-c2ccc(CNC3CCCC3)cc2)c1.O=C(O)C(F)(F)F`: the Inhibition in the experiment with Plasmodium falciparum [1] was determined as 97%; in the experiment with Plasmodium falciparum [2] it was 5%; in the experiment with HepG2, 0%.
Taken in the same sequence, the figures for `O=C(Cc1ccccc1)NC(CCN1CCC(O)(c2cccc(C(F)(F)F)c2)CC1)c1ccc(Cl)c(Cl)c1` (stereo unspecified) were 96%, 32% and 25%.
Taken in the same sequence, the figures for `COc1ccc(CNC2CCN(c3ccc(NC(=O)c4cccc(Cl)c4)cc3)CC2)cc1OC` were 96%, 13% and 26%.
Taken in the same sequence, the figures for `Cc1cccc2nc(-c3ccc(-c4ccc(NC(=O)NCc5cccc(F)c5)cc4)s3)[nH]c12` were 100%, 43% and 70%.
Turning to `O=C(Nc1ccc(-c2cccc(-c3nc4cc(C(F)(F)F)ccc4[nH]3)c2)cc1)c1ccoc1`, the Inhibition in the experiment on Plasmodium falciparum [1] is 96%; in the experiment on Plasmodium falciparum [2] it was 13%; in the experiment with HepG2, 52%.
Taken in the same sequence, the figures for `CCS(=O)(=O)c1ccc(-c2cnc3[nH]cc(-c4ccc(N)cc4)c3c2)cc1` were 92%, 99% and 24%.
For `C=C1C(C(=O)OCC)=CN(CC)c2cc(O[C@H]3CCN(C(=O)OC(C)(C)C)C3)ccc21`, the Inhibition with Plasmodium falciparum [1] is on record as 98%; in the experiment on Plasmodium falciparum [2], 75%; with HepG2 it was 9%.
Taken in the same sequence, the figures for `COc1ccc(-c2ccc(NC(=O)c3cccc(Cl)c3)cc2)cc1CN1CCCN(C)CC1.O=C(O)C(F)(F)F` were 95%, 50% and 48%.
Taken in the same sequence, the figures for `CCCCCCNc1cc(C)nc(NC(=N)Nc2cccc(C(F)(F)F)c2)n1` were 100%, 100% and 44%.
Taken in the same sequence, the figures for `CC(=O)Nc1ncc(C(=O)Nc2cccc(-c3cccc(-c4nc5ccccc5[nH]4)c3)c2)s1` were 92%, 38% and 16%.
Turning to `O=c1cc(NCCCNCc2cccc(OC(F)(F)C(F)F)c2)[nH]c2ccccc12`, the Inhibition is recorded as 81% with Plasmodium falciparum [1], 7% with Plasmodium falciparum [2] and 6% in the experiment on HepG2.
Turning to `OCc1c(Cl)cc(Cl)cc1CNCCCNc1nc2ccccc2[nH]1`, the figures for the Inhibition with Plasmodium falciparum [1], in the experiment on Plasmodium falciparum [2] and in the experiment with HepG2 were 100%, 2% and 0%, respectively.
Taken in the same sequence, the figures for `CN1CCCC1CCNCc1cccc(-c2cnc(N(C)C3CCCCC3)nc2)c1` (stereo unspecified) were 99%, 95% and 98%.
Taken in the same sequence, the figures for `COc1cc(OC)c2c(C)cc(NCCCN3CCOCC3)nc2c1` were 99%, 3% and 6%.
Turning to `COc1ccc(N2CCN(C(CNC(=O)C3CCCCC3)c3ccc4c(c3)OCO4)CC2)cc1` (stereo unspecified), the Inhibition in the experiment on Plasmodium falciparum [1] worked out at 92%; in the experiment with Plasmodium falciparum [2] it was 83%; in the experiment on HepG2 it was 1%.
Taken in the same sequence, the figures for `Cl.O=c1cc(NCCCNC2CCOc3c(Cl)cc(Cl)cc32)[nH]c2ccccc12` (stereo unspecified) were 100%, 88% and 0%.
Taken in the same sequence, the figures for `O=C(NC1CCCCN(Cc2ccccc2O)C1)c1cccc(Cl)c1.O=C(O)C(F)(F)F` (stereo unspecified) were 86%, 30% and 15%.
Taken in the same sequence, the figures for `CN1CCN(Cc2nc(-c3ccc4c(Nc5ccc(Oc6ccccc6)cc5)ccnc4c3)cs2)CC1` were 100%, 99% and 15%.
As to `O=C(N[C@H]1CCN(Cc2ccc(OCCCN3CCCCC3)cc2)C1)c1cc(Cl)cc(Cl)c1`, the results for the Inhibition with Plasmodium falciparum [1], in the experiment on Plasmodium falciparum [2] and in the experiment with HepG2 were 99%, 35% and 13%, respectively.
As to `COc1ccc(CCn2c(=N)c(C(=O)NCc3cccnc3)cc3c(=O)n4cccc(C)c4nc32)cc1`, the Inhibition in the experiment with Plasmodium falciparum [1] is listed as 92%; with Plasmodium falciparum [2], 12%; with HepG2, 5%.
Taken in the same sequence, the figures for `Nc1ncc(-c2ccc3ncccc3c2)c(N)n1.O=C(O)C(F)(F)F` were 97%, 0% and 55%.
Taken in the same sequence, the figures for `CN(C)C(=O)c1ccc(CN(Cc2ccc(OC(C)(C)C)cc2)Cc2ccc3c(c2)OCCO3)cc1` were 95%, 96% and 0%.
Taken in the same sequence, the figures for `NCCO.O=C(Nc1ccc([N+](=O)[O-])cc1Cl)c1cc(Br)cc(Cc2ccccc2)c1O` were 84%, 96% and 75%.
For the molecule `Cc1ccc(-c2cc3nc4c(c(NCCCn5ccnc5)n3n2)CCC4)cc1`, the Inhibition in the experiment on Plasmodium falciparum [1] is 94%; in the experiment with Plasmodium falciparum [2] it was 21%; in the experiment on HepG2, 22%.
Taken in the same sequence, the figures for `CN1CCN(c2ccc3nccc(CCN4CCC(NCc5ccc6c(n5)NC(=O)CO6)CC4)c3n2)CC1.Cl` were 97%, 3% and 9%.
Taken in the same sequence, the figures for `O=C(Nc1ccc(OC2CCN(Cc3ccc(F)cc3)C2)c(Cl)c1)c1cccs1.O=C(O)C(F)(F)F` (stereo unspecified) were 98%, 97% and 21%.
For the molecule `COc1ccc(C(=O)C2CC2CN(C)CCC(O)c2ccc(Cl)c(Cl)c2)cc1` (stereo unspecified), the values for the Inhibition in the experiment on Plasmodium falciparum [1], in the experiment on Plasmodium falciparum [2] and with HepG2 were 94%, 86% and 24%, respectively.
As for `CC(c1cccc(S(=O)(=O)NCc2ccc(Cl)cc2Cl)c1)N1CCC(N2CCCCC2)CC1` (stereo unspecified), the values for the Inhibition in the experiment with Plasmodium falciparum [1], with Plasmodium falciparum [2] and in the experiment with HepG2 were 100%, 40% and 36%, respectively.
Take `O=C(Nc1ccccc1)Nc1cccc(-c2cccc(-c3nc4cc(F)ccc4[nH]3)c2)c1`: the Inhibition was found to be 99% with Plasmodium falciparum [1], 41% in the experiment with Plasmodium falciparum [2] and 38% in the experiment on HepG2.
Consider `CCCCN(Cc1cnccc1-c1ccc(Br)cc1)c1ccc(C(O)(C(F)(F)F)C(F)(F)F)cc1.O=C(O)C(F)(F)F`, for which the Inhibition in the experiment with Plasmodium falciparum [1] was found to be 87%; with Plasmodium falciparum [2], 45%; with HepG2 it was 10%.
Taken in the same sequence, the figures for `O=C(/C=C/c1cccc(Cl)c1)N1CCC(C(O)CN2CCC3(CC2)CN(C(=O)/C=C/c2cccc(Cl)c2)c2ccccc23)CC1` (stereo unspecified) were 91%, 38% and 34%.
Taken in the same sequence, the figures for `CN1CCN(c2ccc(Nc3nccc(-c4c(-c5cccc(NC(=O)c6c(F)cccc6F)c5)nn5ccccc45)n3)cc2)CC1` were 98%, 98% and 86%.
Taken in the same sequence, the figures for `Cc1cc(-c2cc(Cl)ccc2Cl)no1` were 96%, 97% and 36%.
`O=C(Nc1ccc(Br)c(C(F)(F)F)c1)c1cccc([N+](=O)[O-])c1`: the results for the Inhibition in the experiment with Plasmodium falciparum [1], in the experiment on Plasmodium falciparum [2] and in the experiment on HepG2 were 94%, 3% and 24%, respectively.
Taken in the same sequence, the figures for `OC(CNC1CCCCC1)Cn1c2ccc(Br)cc2c2cc(Br)ccc21` (stereo unspecified) were 98%, 100% and 10%.
Regarding `C[C@@H]([C@@H](CCCCc1ccccc1)C(=O)N[C@H](C(=O)Nc1cccnc1)C(C)(C)C)N(O)C=O`, the Inhibition in the experiment with Plasmodium falciparum [1] is 98%; in the experiment with Plasmodium falciparum [2] it was 98%; in the experiment on HepG2, 0%.
Turning to `CCNc1cc(C(=O)N[C@@H](Cc2ccccc2)[C@H](O)CNC2CCCC2)cc(N2CCCC2=O)c1`, the Inhibition with Plasmodium falciparum [1] was 98%; in the experiment on Plasmodium falciparum [2] it was 98%; with HepG2 it was 8%.
For `Fc1ccc(-c2oc(C3CCN(CCc4ccc(-c5noc(=S)[nH]5)cc4)CC3)nc2COCC(F)(F)F)cc1`, the Inhibition with Plasmodium falciparum [1] is 97%; in the experiment on Plasmodium falciparum [2] it was 95%; in the experiment with HepG2, 5%.
Taken in the same sequence, the figures for `CN1CCN(c2cc3c(cc2Cl)CCN3C(=O)Cc2ccc(Cl)c(NC(=O)Nc3cccc([N+](=O)[O-])c3)c2)CC1` were 99%, 51% and 0%.
Take `Nc1c2ccccc2nc2ccc(Cl)cc12`: the figures for the Inhibition in the experiment on Plasmodium falciparum [1], in the experiment with Plasmodium falciparum [2] and in the experiment with HepG2 were 100%, 100% and 55%, respectively.
For the molecule `Cc1ccc2c(c1)NCC21CCN(C[C@@H](O)C2CCN(c3cc(C#N)ccn3)CC2)CC1C` (stereo partly specified), the Inhibition in the experiment with Plasmodium falciparum [1] is 90%; with Plasmodium falciparum [2], 79%; with HepG2, 28%.
Taken in the same sequence, the figures for `O=C(NCCCN1CCOCC1)c1csc(Nc2ccc(Cl)c(Cl)c2)n1` were 92%, 23% and 5%.
Taken in the same sequence, the figures for `S=C(NCCCCCN1CCC(c2c[nH]c3ccccc23)CC1)Nc1ccc(Cl)c(Cl)c1` were 100%, 31% and 89%.
Consider `Br.CC(=O)CSC(C=Cc1ccc(N(C)C)cc1)=Nc1ccccc1`, for which the Inhibition was found to be 81% with Plasmodium falciparum [1], 42% with Plasmodium falciparum [2] and 38% in the experiment on HepG2.
With `Nc1nccc2ccc(-c3ccsc3)cc12.O=C(O)C(F)(F)F`, the Inhibition came to 100% with Plasmodium falciparum [1], 89% in the experiment with Plasmodium falciparum [2] and 38% in the experiment with HepG2.
Taken in the same sequence, the figures for `Cc1cc(C(F)(F)F)n2nc(C3CCN(Cc4cc(C)c(O)c(C)c4)C3)cc2n1.O=C(O)CC(O)(CC(=O)O)C(=O)O` (stereo unspecified) were 98%, 99% and 34%.
Taken in the same sequence, the figures for `COc1ccc2nccc(N(C)CC3(O)CCN(CCc4ccc5c(c4)NC(=O)CS5)CC3)c2n1.Cl` were 91%, 67% and 10%.
Take `Br.CC1(C)NC(N)=NC(=N)N1OCCCCCCOc1ccc(Cl)c2ccccc12`: the Inhibition came to 91% in the experiment on Plasmodium falciparum [1], 94% in the experiment on Plasmodium falciparum [2] and 62% in the experiment with HepG2.
Taken in the same sequence, the figures for `Cc1cc(N[C@@H](CC(C)C)C(=O)Nc2ccccc2)nc(NCc2ccccc2C)n1.O=C(O)C(F)(F)F` were 100%, 81% and 21%.
Taken in the same sequence, the figures for `CCc1cc(CNC2CCN(CCc3c(F)cnc4ccc(OC)nc34)CC2)cc2c1OCCO2.Cl` were 100%, 94% and 46%.
Taken in the same sequence, the figures for `Cc1cc(N(C)C2CCN(CC3CCCCC3)C2)nc(Nc2ccc(Cl)cc2)n1` (stereo unspecified) were 98%, 35% and 0%.
On to `CC(C)(C)c1ccc(NC(=O)c2cccc(CN3CCCN(Cc4cccc(C#N)c4)CC3)c2)cc1.O=C(O)C(F)(F)F`, for which the results for the Inhibition in the experiment on Plasmodium falciparum [1], in the experiment on Plasmodium falciparum [2] and in the experiment with HepG2 were 97%, 12% and 39%, respectively.
Taken in the same sequence, the figures for `Cl.OCCNc1nc(Nc2ccc(Cl)cc2)nc2ccccc12` were 100%, 99% and 30%.
Taken in the same sequence, the figures for `N#Cc1ccc(C(=O)Nc2cc(-c3cccc(O)c3)cc3[nH]ncc23)cc1` were 90%, 79% and 15%.
Taken in the same sequence, the figures for `Cc1ccc(NC(=O)c2ccc(CN3CCCN(CC4CCCCC4)CC3)cc2)cc1C.O=C(O)C(F)(F)F` were 86%, 32% and 38%.
Turning to `O=C(/C=C/c1ccc(Cl)c(Cl)c1)NCCCCCN1CCC(NC(=O)Nc2cc(Cl)nc(Cl)c2)CC1`, the Inhibition is given as 100% with Plasmodium falciparum [1], 2% with Plasmodium falciparum [2] and 4% in the experiment with HepG2.
Taken in the same sequence, the figures for `Oc1cc(Nc2ccnc3cc(-c4ccc(CN5CCCCC5)o4)c(Cl)cc23)c(Cl)cc1F` were 100%, 64% and 0%.
Taken in the same sequence, the figures for `Cn1c(NC2CCN(CC3CCN(C(=O)/C=C/c4ccc(Cl)c(Cl)c4)CC3)CC2)nc2ccccc21` were 100%, 100% and 99%.
Taken in the same sequence, the figures for `CC1=C(C(=O)OC(C)C)C(c2ccccc2Cl)C2=C(CC(c3ccccc3)CC2=O)N1` (stereo unspecified) were 93%, 84% and 15%.

What is called Inhibition is the relative decrease from the control value, in per cent.
